Experimental findings from PubChem BioAssay (EPA / NIEHS) are described below.

“And” between values parts separate entries of the source, which are not always exact repeats. Equal values may be shown once. Records with an inconclusive call do not appear. Some structures have more than one record in an assay (separate samples or runs), and their calls can disagree. The source made the active and inactive calls. How the source made its calls, unless noted: active means hit-call score of the fitted dose curve at least 0.9, where 1 is the maximum; inconclusive means response in the unintended direction; inactive means score below 0.9.

Read-out in test [1]: glucuronosyltransferase (UGT1A1), UGT1A1 (gene 54658)
The experiment in a line: CLD_UGT1A1_6hr: CellzDirect (CLD) Gene Expression Assay for glucuronosyltransferase (UGT1A1) at 6 hours (AID 2283672). Put shortly:
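Primary human hepatocytes from two donor preparations, dosed with fresh solutions in 0.2% DMSO, harvested at 6 h. UGT1A1 mRNA measured by qNPA chemiluminescence; induction fitted upward versus DMSO.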

Read-out in test [2]: xenobiotic metabolism (CYP1A1), CYP1A1 (gene 1543)
Kind of test: CLD_CYP1A1_24hr: CellzDirect (CLD) Gene Expression Assay for xenobiotic metabolism (CYP1A1) at 24 hours (AID 2283673).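 Further: CYP1A1 mRNA level by quantitative nuclease protection with chemiluminescence.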 Put shortly:
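Primary human hepatocytes dosed daily with fresh solutions in 0.2% DMSO vehicle. mRNA measured at 24 h by quantitative nuclease protection assay with chemiluminescence; gain-of-signal fit versus DMSO, with morphology-based cytotoxicity flags.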

Read-out in test [3]: Cytochrome P450 2B6 (Homo sapiens) (UniProt P20813)
The experiment in a line: CLD_CYP2B6_6hr: CellzDirect (CLD) Gene Expression Assay for xenobiotic metabolism (CYP2B6) at 6 hours (AID 2283677).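 Further: actives raise CYP2B6 transcript above DMSO baseline so AC50 marks an inducer.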 An outline of the steps:
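Primary human hepatocytes dosed with chemicals at multiple concentrations, vehicle 0.2% DMSO; CYP2B6 mRNA induction measured 6 h after dosing by quantitative nuclease protection assay with chemiluminescence, gain of signal fitted relative to DMSO.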

Read-out in test [4]: Cytochrome P450 2C19 (Homo sapiens) (UniProt P33261)
The experiment in a line: CLD_CYP2C19_6hr: CellzDirect (CLD) Gene Expression Assay for xenobiotic metabolism (CYP2C19) at 6 hours (AID 2283678). Put shortly:
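Primary human hepatocytes from two donor preparations were dosed daily, with 0.2% DMSO as vehicle, and harvested 6 h after dosing. CYP2C19 mRNA induction was measured by qNPA chemiluminescence and fitted as gain of signal against DMSO.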

Test [5] in a line: CCTE_Padilla_ZF_144hpf_TERATOSCORE: (Legacy) CCTE's 144 Hour Post-fertilization zebrafish Assay Teratoscore, Padilla Lab (AID 2283679; active means hit-call score of the fitted dose curve at least 0.9, where 1 is the maximum; inactive means score below 0.9;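 on AC50: zebrafish embryos with chorions exposed by immersion from 6-8 hpf to 5 dpf with daily renewal; teratogenicity score from eye scoring of death hatching and malformations at 144 hpf; higher score means more developmental defects relative to DMSO baseline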). Put shortly:
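Larvae scored by eye at 144 hpf for death, hatching and malformations after a day in clean Hanks'. Before that, daily-renewed exposure at 80 uM (0.4% DMSO, 26C) from roughly 6-8 hpf through 5 dpf, 4 embryos per chemical.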

Read-out in test [6]: Cytochrome P450 3A4 (Homo sapiens) (UniProt P08684)
Kind of test: CLD_CYP3A4_6hr: CellzDirect (CLD) Gene Expression Assay for xenobiotic metabolism (CYP3A4) at 6 hours (AID 2283680). Put shortly:
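Primary human hepatocytes (two donor preparations) dosed; CYP3A4 mRNA harvested at 6 h and quantified by qNPA chemiluminescence. Gain of signal fitted against 0.2% DMSO vehicle; cytotoxicity flagged by phase-contrast morphology.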

Read-out in test [7]: Glyceraldehyde-3-phosphate dehydrogenase (Homo sapiens) (UniProt P04406)
The experiment in a line: CLD_GAPDH_6hr: CellzDirect (CLD) Gene Expression Assay for Baseline Control (Glyceraldehyde 3-phosphate dehydrogenase) at 6 hours (AID 2283681).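 Further: active means increased signal relative to DMSO vehicle.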 Put shortly: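 Primary human hepatocytes from two donor preparations, dosed at multiple concentrations with 0.2% DMSO vehicle; GAPDH mRNA measured 6 h after dosing by chemiluminescent quantitative nuclease protection assay (qNPA) on denatured lysates. Serves as background control; cytotoxicity annotated by morphology.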

Read-out in test [8]: HMG-CoA synthase (HMGCS2), HMGCS2 (gene 3158)
Kind of test: CLD_HMGCS2_6hr: CellzDirect (CLD) Gene Expression Assay for HMG-CoA synthase (HMGCS2) at 6 hours (AID 2283682).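 Further: actives raise HMGCS2 transcript above the 0.2% DMSO vehicle baseline.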 Put shortly:
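Primary human hepatocytes dosed daily with fresh chemical, 0.2% DMSO vehicle; HMGCS2 mRNA measured at 6 h by qNPA chemiluminescence. Gain of signal fitted against DMSO; cytotoxicity flagged from phase-contrast morphology.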

Read-out in test [9]: xenobiotic metabolism (CYP1A2), CYP1A2 (gene 1544)
Kind of test: CLD_CYP1A2_24hr: CellzDirect (CLD) Gene Expression Assay for xenobiotic metabolism (CYP1A2) at 24 hours (AID 2283683). An outline of the steps: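 Primary human hepatocytes from two donor preparations dosed daily with multiple concentrations of chemical, 0.2% DMSO vehicle. CYP1A2 mRNA at 24 h quantified by qNPA chemiluminescence; gain of signal analyzed relative to DMSO. Cytotoxicity flagged by phase-contrast morphology.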

Read-out in test [10]: ABC Transporter (ABCB1), ABCB1 (gene 5243)
Kind of test: CLD_ABCB1_24hr: CellzDirect (CLD) Gene Expression Assay for ABC Transporter (ABCB1) at 24 hours (AID 2283684). Put shortly: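 Primary human hepatocytes, two donor preparations, dosed daily with fresh solutions; vehicle 0.2% DMSO; harvested at 24 h. ABCB1 mRNA measured by quantitative nuclease protection assay (chemiluminescence); morphology-based cytotoxicity annotated.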

Read-out in test [11]: Cytochrome P450 2C19 (Homo sapiens) (UniProt P33261)
Kind of test: CLD_CYP2C19_24hr: CellzDirect (CLD) Gene Expression Assay for xenobiotic metabolism (CYP2C19) at 24 hours (AID 2283687).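 Further: activity means mRNA induction above DMSO vehicle baseline.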 An outline of the steps:
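Primary human hepatocytes (two donor preparations) dosed daily with fresh test chemical in 0.2% DMSO vehicle; CYP2C19 mRNA induction measured at 24 h by quantitative nuclease protection assay with chemiluminescence, fitted for gain of signal versus DMSO.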

Read-out in test [12]: Cytochrome P450 2C9 (Homo sapiens) (UniProt P11712)
The experiment in a line: CLD_CYP2C9_24hr: CellzDirect (CLD) Gene Expression Assay for xenobiotic metabolism (CYP2C9) at 24 hours (AID 2283688). Put shortly:
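Primary human hepatocytes from two donor preparations, dosed daily for two days at multiple concentrations; vehicle 0.2% DMSO. CYP2C9 mRNA induction at 24 h measured by qNPA chemiluminescence relative to DMSO; cytotoxicity annotated from morphology.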

Read-out in test [13]: Cytochrome P450 3A4 (Homo sapiens) (UniProt P08684)
The experiment in a line: CLD_CYP3A4_24hr: CellzDirect (CLD) Gene Expression Assay for xenobiotic metabolism (CYP3A4) at 24 hours (AID 2283689). Put shortly:
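Primary human hepatocytes from two donors dosed daily with fresh compound for two days, 0.2% DMSO vehicle. CYP3A4 mRNA at 24 hr by qNPA chemiluminescence; gain-of-signal fit versus DMSO, cytotoxicity flagged by morphology.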

Read-out in test [14]: organic anion transporter (SLCO1B1), SLCO1B1 (gene 10599)
Kind of test: CLD_SLCO1B1_24hr: CellzDirect (CLD) Gene Expression Assay for organic anion transporter (SLCO1B1) at 24 hours (AID 2283690). An outline of the steps:
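Primary human hepatocytes (two donor preparations) dosed daily for two days with chemicals at multiple concentrations, 0.2% DMSO vehicle. SLCO1B1 mRNA at 24 h measured by qNPA chemiluminescence; induction fitted relative to DMSO.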

Read-out in test [15]: HMG-CoA synthase (HMGCS2), HMGCS2 (gene 3158)
The experiment in a line: CLD_HMGCS2_24hr: CellzDirect (CLD) Gene Expression Assay for HMG-CoA synthase (HMGCS2) at 24 hours (AID 2283691). Put shortly: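 Primary human hepatocytes from two donor preparations, dosed daily with fresh solutions; vehicle 0.2% DMSO, 24 h harvest. HMGCS2 mRNA quantified by qNPA with S1 nuclease digestion and chemiluminescence; gain fitted versus DMSO, cytotoxicity annotated by morphology.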

Read-out in test [16]: alkyl and aryl transferase (GSTA2), GSTA2 (gene 2939)
Kind of test: CLD_GSTA2_24hr: CellzDirect (CLD) Gene Expression Assay for alkyl and aryl transferase (GSTA2) at 24 hours (AID 2283693). Put shortly:
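Primary human hepatocytes (two donor preparations) dosed daily for two days with chemicals at multiple concentrations (vehicle 0.2% DMSO); GSTA2 mRNA at 24 h measured by qNPA chemiluminescence, gain-of-signal versus DMSO.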

Read-out in test [17]: Cytochrome P450 2B6 (Homo sapiens) (UniProt P20813)
The experiment in a line: CLD_CYP2B6_48hr: CellzDirect (CLD) Gene Expression Assay for xenobiotic metabolism (CYP2B6) at 48 hours (AID 2283699).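 Further: actives raise transcript level above DMSO so potency reflects induction.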 Put shortly:
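Primary human hepatocytes dosed daily for two days over multiple concentrations, 0.2% DMSO vehicle; CYP2B6 mRNA quantified at 48 h by qNPA chemiluminescence. Induction fitted as gain of signal versus DMSO; cytotoxicity annotated by morphology.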

Read-out in test [18]: glucuronosyltransferase (UGT1A1), UGT1A1 (gene 54658)
Kind of test: CLD_UGT1A1_24hr: CellzDirect (CLD) Gene Expression Assay for glucuronosyltransferase (UGT1A1) at 24 hours (AID 2283696). An outline of the steps:
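Primary human hepatocytes from two donor preparations were dosed (0.2% DMSO vehicle) and harvested at 24 h; UGT1A1 mRNA induction was quantified by chemiluminescent qNPA, fitted as gain relative to DMSO.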

Sequence of Cytochrome P450 3A4 (Homo sapiens) (P08684 whole entry, looked up): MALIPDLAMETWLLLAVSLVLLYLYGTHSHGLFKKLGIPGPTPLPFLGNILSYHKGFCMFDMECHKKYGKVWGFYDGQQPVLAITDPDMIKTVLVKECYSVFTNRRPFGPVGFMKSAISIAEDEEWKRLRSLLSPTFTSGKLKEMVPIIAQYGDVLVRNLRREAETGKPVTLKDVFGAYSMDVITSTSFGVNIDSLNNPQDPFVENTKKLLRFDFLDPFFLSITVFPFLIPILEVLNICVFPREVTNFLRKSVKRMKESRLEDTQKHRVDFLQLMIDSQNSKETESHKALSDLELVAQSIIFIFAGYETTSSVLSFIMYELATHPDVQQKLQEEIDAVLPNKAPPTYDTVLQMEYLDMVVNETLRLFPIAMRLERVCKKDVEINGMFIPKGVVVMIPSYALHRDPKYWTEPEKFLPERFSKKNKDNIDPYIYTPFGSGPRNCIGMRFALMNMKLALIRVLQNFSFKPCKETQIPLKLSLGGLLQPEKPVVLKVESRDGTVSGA
Sequence of Glyceraldehyde-3-phosphate dehydrogenase (Homo sapiens) (P04406 whole entry, looked up): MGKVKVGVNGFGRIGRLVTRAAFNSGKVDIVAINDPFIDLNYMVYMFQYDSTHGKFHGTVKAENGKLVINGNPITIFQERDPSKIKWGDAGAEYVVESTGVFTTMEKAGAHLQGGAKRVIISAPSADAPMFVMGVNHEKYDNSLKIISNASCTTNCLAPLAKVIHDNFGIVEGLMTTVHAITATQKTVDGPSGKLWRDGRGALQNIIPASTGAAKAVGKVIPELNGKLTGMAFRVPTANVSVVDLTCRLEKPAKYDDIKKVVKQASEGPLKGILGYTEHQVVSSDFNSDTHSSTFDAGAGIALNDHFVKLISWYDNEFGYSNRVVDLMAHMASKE
Sequence of Cytochrome P450 2C19 (Homo sapiens) (P33261 whole entry, looked up): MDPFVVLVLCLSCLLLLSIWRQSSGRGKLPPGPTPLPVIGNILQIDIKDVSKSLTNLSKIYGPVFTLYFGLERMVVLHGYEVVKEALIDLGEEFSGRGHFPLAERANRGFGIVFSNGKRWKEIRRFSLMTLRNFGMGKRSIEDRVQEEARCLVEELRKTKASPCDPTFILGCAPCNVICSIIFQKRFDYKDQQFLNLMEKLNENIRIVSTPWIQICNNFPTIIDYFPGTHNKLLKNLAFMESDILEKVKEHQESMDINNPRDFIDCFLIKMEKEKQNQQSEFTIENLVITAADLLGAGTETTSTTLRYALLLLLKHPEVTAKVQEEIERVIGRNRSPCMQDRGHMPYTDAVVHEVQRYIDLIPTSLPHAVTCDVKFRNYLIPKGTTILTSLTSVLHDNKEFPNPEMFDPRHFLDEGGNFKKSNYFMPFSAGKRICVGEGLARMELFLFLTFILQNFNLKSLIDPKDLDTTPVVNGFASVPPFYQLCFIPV

Turning to `COc1nc(C)nc(NC(=O)NS(=O)(=O)c2ccccc2CCC(F)(F)F)n1`, the compound was classed as inactive in test [1], in test [2], in test [4], in [5], in test [6] and in [7]. The compound was called inactive in test [8], in test [9], in [10], in test [11], in [12] and in test [13]. Besides, the result in [14], in test [15] and in [16] was inactive. Besides, the AC50 was 20 µM (active) in test [2]; 3.21 µM (active) and 1.89 µM (active) in test [3]; 1.7 µM (active) and 11 µM (active) in test [9]; 36.7 µM (active) and 5.29 µM (active) in test [13]; 2.5 µM (active) and 990 nM (active) and 836 nM (active) in test [17].

As to `CCNc1nc(Cl)nc(NC(C)C)n1`, the call in test [1], in test [4], in test [5], in test [7], in [8] and in [10] was inactive. For the same compound, the outcome in test [11] and in test [16] was inactive. Also, the AC50 in test [2] was 4.27 µM (active); in [3], 2.99 µM (active); in test [6], 20 µM (active); in test [9] it was 3.11 µM (active); in test [13], 20 µM (active); in [17] it was 3.97 µM (active).

In the case of `OC(c1ccc(Cl)cc1)(c1cncnc1)c1ccccc1Cl` (centres undefined), the outcome in test [1], in test [6], in [7], in [9], in [10] and in test [16] was inactive. For the same compound, the concentration at half-maximal activity (AC50) is 7.86 µM (active) in test [2]; 0.442 µM (active) in test [3]; 32.2 µM (active) in test [5]; 0.542 µM (active) in [13]; 0.483 µM (active) in test [17].

For `COC(=O)C=C(C)OP(=O)(OC)OC`, the result in test [1], in test [3], in [6], in test [7], in test [8] and in test [9] was inactive. Besides, the result in [10], in [14] and in test [18] was inactive. The AC50 is 48.1 µM (active) in test [5] and 0.0004 µM (active) in test [17].

For the compound `Fc1ccc(Oc2ccnc3cc(Cl)cc(Cl)c23)cc1`, the result in test [1], in test [10], in test [16] and in test [17] was inactive. Moreover, the AC50 in [2] is 2.49 µM (active); in test [3], 20 µM (active); in test [5] it was 5.83 µM (active); in test [9], 2.84 µM (active).

For the compound `C=CCC1=C(C)C(OC(=O)C2C(C=C(C)C)C2(C)C)CC1=O` (centres undefined), the compound was called inactive in test [1], in test [2], in test [6], in test [8], in test [9] and in [10]. In addition, the compound was classed as inactive in [14] and in test [16]. In addition, the AC50 is 2.82 µM (active) in test [3]; 1.54 µM (active) and 8.75 µM (active) in [5]; 12.8 µM (active) in [17].

Take `CC1=C(C(=O)Nc2ccccc2)SCCO1`: the call in test [1], in [6] and in test [12] was inactive. The concentration at half-maximal activity (AC50) in test [2] was 20 µM (active); in [3], 15.2 µM (active); in [5], 6.4 µM (active); in test [9] it was 15.1 µM (active); in test [13], 6.76 µM (active); in test [17], 20 µM (active).

As usually defined, the AC50 is the midpoint of the concentration-response curve, whichever way the signal moves.
